Drawing on PubChem BioAssay (NCI), this text covers growth for twelve molecules.

The structures appear in SMILES notation. Compounds without any hit were thinned out: in the full panel of roughly 83,000, 20% have a hit.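 Cell lines were cultured in 96-well plates, exposed to a single compound concentration, and assessed for percent growth 48 hours later.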 A number with no mark means an inactive call. Active and inactive are the calls of the source. How the source made its calls: active means growth percent below 10; inactive means the rest.

Common to all, as to experiment: NCI-60 one-dose screen, 48 h (100 = growth as untreated, 0 = no growth, -100 = all killed)
Common to all, as to conditions: 10 µM unless noted

In assay [1] the test system is NCI-H23 lung.
Assay [2] has as its system NCI-H226 lung.
Assay [3] deals with NCI-H322M lung.
For assay [4], the system named is HOP-62 NSCLC.
Assay [5] has as its system NCI-H460 lung.
Assay [6] deals with HOP-92 NSCLC.
For assay [7], the system named is NCI-H522 lung.
Assay [8] deals with A549/ATCC NSCLC.
The subject of assay [9] is 786-0 renal.
The subject of assay [10] is COLO 205 colon.

With `Fc1cc(F)cc(C(c2c[nH]c3ccccc23)c2c[nH]c3ccccc23)c1`, the growth was 89.4% in assay [1]; 103% in [2]; 86.1% in assay [3]; 91.1% in assay [4]; 97.8% in assay [5]; 89.4% in [6]. For the same molecule, the growth in assay [7] was 75%; in assay [8], 82%; in [9], 98%; in assay [10], 97.8%.

Take `C/C(=N/O)c1ccc(F)cc1`: the growth in assay [1] was 84%; in assay [2], 91.5%; in assay [3], 111%; in assay [4], 92.8%; in [5], 36.6%; in assay [6], 109%. In addition, the growth in assay [7] is 55.4%; in assay [8], 103%; in assay [9], 107%; in assay [10], 90.6%.

Turning to `Cc1cccnc1NC(=S)Nc1ncccc1C`, the growth in [1] was 99.2%; in assay [2], 100%; in assay [3] it was 107%; in assay [4] it was 109%; in assay [5] it was 107%; in [6], 109%. Moreover, the growth in assay [7] is 88.9%; in assay [8], 110%; in assay [9], 90.1%; in [10], 116%.

Turning to `CN(C)CCNC(=O)c1cccc(-c2cnc3ccc(-c4ccc5c(c4)OCO5)nn23)c1`, the growth in assay [1] was 69.2%; in assay [2], 75.3%; in assay [3], 58.6%; in [4], 88.4%; in assay [5], 4.35% (active); in assay [6] it was 72.4%. For the same molecule, the growth in [7] was 87.7%; in assay [8], 87%; in [9], 74.2%; in assay [10], 74.8%.

In the case of `Clc1ccc(CNc2c3ccccc3nc3ccccc23)cc1`, the growth in [1] is 53%; in [2], 75.5%; in [3], 54.1%; in assay [4], 53%; in assay [5], 16.4%; in assay [6], 25.5%. The growth in [7] is 66.5%; in [8], 39.3%; in [9], 35.3%; in [10], 8.58% (active).

With `CS(=O)(=O)c1cccc(-c2c(-c3cccc(OS(N)(=O)=O)c3)nc3sccn23)c1`, the growth in assay [1] was 108%; in [2] it was 92.5%; in assay [3], 98.2%; in [4], 93.8%; in assay [5], 105%; in assay [6], 77.8%. The growth in assay [7] is 96.9%; in [8], 106%; in assay [9], 101%; in assay [10], 117%.

Turning to `CCc1ccc(C(=O)/C=C/C23c4ccccc4C(c4ccccc42)C2C(=O)NC(=O)C23)cc1` (stereo not given), the growth in [1] was 15.9%; in assay [2], 42.3%; in [3], 15.8%; in assay [4] it was -3.98% (active); in [5], 5.14% (active); in assay [6], -17% (active). For the same molecule, the growth is -12.6% (active) in [7], 21.5% in assay [8], -12.8% (active) in assay [9] and -25.9% (active) in [10].

For `CO[C@]12C=C/C(=C(/C(=O)OCc3cccnc3)C(=O)CCCCCCCC[C@@]3(OC)C=C/C(=C(/C(=O)OCc4cccnc4)C(=O)CCCCCCCC1)O3)O2`, the growth in assay [1] is -53.1% (active); in assay [2], -45.6% (active); in assay [3], 18.3%; in [4] it was 30.9%; in assay [5], 3.19% (active); in assay [6], 2.61% (active). Further, the growth in assay [7] is -4.14% (active); in assay [8], 10.7%; in assay [9], -38.4% (active); in assay [10] it was -0.264% (active).

`O=C(OCc1ccc2cccc(O)c2n1)N1CCN(C(=O)c2cc3cc(F)ccc3[nH]2)CC1`: the growth in assay [1] was -22.8% (active); in assay [2], 56.9%; in [3] it was 60%; in [4] it was -29.7% (active); in [5] it was -47.6% (active); in [6], -75.9% (active). Besides, the growth in [7] is -63.2% (active); in [8] it was -56.2% (active); in [9] it was -87.1% (active); in assay [10], -77.4% (active).

On to `O=C(/C=C/c1ccccc1)c1cccc(OCCCOc2cccc(C(=O)/C=C/c3ccccc3)c2)c1`, for which the growth in assay [1] is 95.5%; in [2] it was 108%; in [3] it was 105%; in [4], 116%; in assay [5] it was 101%; in assay [6], 101%. For the same molecule, the growth in assay [7] was 90.3%; in [8], 87.2%; in [9] it was 92.9%; in assay [10], 94.1%.

For `COc1ccc2c(O)c(/C=C3\N=Nc4ncccc43)oc2c1C[C@H]1CCNC[C@H]1F`, the growth in assay [1] is -3.41% (active); in assay [2], 1.06% (active); in [3], 9.44% (active); in assay [4], 5.59% (active); in assay [5] it was -26% (active); in assay [6], 25.7%. In addition, the growth was -13.5% (active) in assay [7], 0.136% (active) in [8], -18.6% (active) in assay [9] and -51.8% (active) in assay [10].

With `COc1ccc(-c2nc(/C=C3\SC(=NCc4ccccc4)NC3=O)c3ccccn23)cc1`, the growth is -73.4% (active) in assay [1]; 5.75% (active) in [2]; 20.4% in assay [3]; -50.7% (active) in assay [4]; -54.6% (active) in assay [5]; -38.2% (active) in [6]. For the same molecule, the growth in assay [7] is -36% (active); in assay [8], -27.3% (active); in assay [9], -96.3% (active); in [10], -69.1% (active).
